From PubChem BioAssay
Calls of active or inactive are those of the source.

test: E. coli growth modulation, two-sided OD650, primary screen, E. coli filamentation project, strain DRC41, 24 h (AID 1093); conditions: OD650, 24 h, higher = more signal, called active from +8 up or from −8 down;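 further: MC1000 strain lacking acrAB efflux and sulA so SOS filamentation is blocked; test concentration not given here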

Row | Structure (SMILES) | z-score
1 | CN1C(=O)C2C=CC(C(O)c3ccc(I)cc3)N(N(c3ccccc3)c3ccccc3)C2C1=O (centres undefined) | -1.07 (inactive)
2 | Cc1ccc(S[C@]2(C(=O)NCc3ccccc3)CC(=O)N(Cc3ccccc3Cl)[C@@H]2c2ccc(CO)cc2)cc1 | -2.31 (inactive)
3 | C[C@]1(C(=O)O)c2ccccc2C(=O)N(Cc2cc(C(F)(F)F)cc(C(F)(F)F)c2)[C@H]1c1ccc(CO)cc1 | 0.305 (inactive)
4 | COC(=O)C(CC#Cc1ccc2c(c1)[C@]1(C(=O)N2)[C@H](C(N)=O)[C@H]2C(=O)O[C@H](c3ccccc3)[C@H](c3ccccc3)N2[C@@H]1c1ccccc1OCCO)C(=O)OC | 1.12 (inactive)
5 | COC(=O)[C@@]1(Cc2ccc(F)cc2)[C@H]2c3cc(C(=O)N(C)C)n(Cc4ccc(C(F)(F)F)nc4)c3C[C@H]2CN1C(=O)c1ccccc1 | -0.366 (inactive)
6 | CCN1C(=O)C2CC(=O)C3C(CN(S(=O)(=O)c4ccc(C)cc4)C3c3ccc(C)cc3)C2C1=O (centres undefined) | 0.398 (inactive)
7 | C=C[C@H](OC)[C@@H](O)c1ccc(OC)c(O)c1 | -0.0822 (inactive)
8 | CCCCCN1CC=CC23O[C@@H]4/C=C\CCCOC(=O)C4[C@H]2C(=O)N(CCCCCO)[C@@H]3C1=O (some centres undefined) | 1.62 (inactive)
9 | CC(C)C[C@H]1NC(=O)CNC(=O)[C@@]23C(=O)N[C@@H](Cc4ccccc4)C2[C@H](C)[C@@]2(C)O[C@H]2C3/C=C/C/C=C\CNC1=O (some centres undefined) | -0.743 (inactive)
10 | C=CCNC(=O)[C@@H]1[C@H]2C(=O)O[C@H](c3ccccc3)[C@H](c3ccccc3)N2[C@H](c2ccc(OCCO)cc2)[C@@]12C(=O)Nc1ccc(C#CCNC(N)=O)cc12 | 0.0528 (inactive)
11 | CC(C)[Si](C#Cc1ccccc1)(O[C@H](c1ccccc1)c1cn(Cc2ccccc2)nn1)C(C)C | 2.14 (inactive)
12 | C=C(C(=O)CC[C@@H](OC(=O)c1cccnc1)c1cccc(OCCO)c1)C(C)C | 1.12 (inactive)
13 | CCCCN1CC=CC23O[C@@H]4/C=C\CCC(C)OC(=O)C4[C@H]2C(=O)N(CCO)[C@@H]3C1=O (some centres undefined) | 2.26 (inactive)
14 | O=C/C=C/c1ccc(-c2ccccc2)cc1 | -0.168 (inactive)
15 | COc1cc(CO)cc(I)c1O[C@H]1C=C(C(=O)NCCO)C[C@@H](N(CCN2CCOCC2)C(=O)C2CCCO2)[C@@H]1O (some centres undefined) | 2.54 (inactive)
16 | CC(C)C[C@@H]1NC(=O)[C@H]2C[C@@H](C(=O)O)[C@@H](c3cccc(OCCO)c3)N2C1=O | 0.767 (inactive)
17 | COc1cc(Cc2cc3c(c(CCc4ccccc4)n2)[Si](C(C)C)(C(C)C)O[C@H]3c2ccccc2)cc(OC)c1OC | -0.637 (inactive)
18 | C=CCNC(=O)[C@@H]1[C@H]2C(=O)O[C@H](c3ccccc3)[C@H](c3ccccc3)N2[C@H](c2ccc(O)cc2)[C@@]12C(=O)Nc1ccc(C#CC3=CCCCC3)cc12 | -0.43 (inactive)
19 | Cc1cccc([C@H]2C[C@H]3C(Br)=C[C@@]2(CO)C(=O)[C@]32CO2)c1 | -0.316 (inactive)
20 | COCCOC(=O)N1C(=O)[C@@]2(c3cc(C#CCCO)ccc31)[C@H](C(=O)N1CCN(c3ncccn3)CC1)[C@H]1C(=O)O[C@H](c3ccccc3)[C@H](c3ccccc3)N1[C@@H]2c1ccc(OCCO)cc1 | -0.466 (inactive)
21 | COC(=O)[C@H](Cc1ccccc1)N1CC(C)(OC)O[C@@H](Cc2ccccc2)[C@H]1/C=C/C1CC1 (some centres undefined) | -0.0718 (inactive)
22 | CCOC(=O)C1=CCC(c2ccncc2)N(S(=O)(=O)c2ccc(C)cc2)C1 (centres undefined) | 0.336 (inactive)
23 | COC(=O)[C@@]1(Cc2ccc(F)cc2)[C@H]2c3cc(C(=O)N4CCCC4)n(Cc4ccc(C(F)(F)F)nc4)c3C[C@H]2CN1C(=O)c1ccccc1 | -0.293 (inactive)
24 | COCCOC(=O)N1C(=O)[C@@]2(c3cc(C#CCNC(N)=O)ccc31)[C@H](c1ccccc1OCCO)N1[C@H](c3ccccc3)[C@H](c3ccccc3)OC(=O)[C@H]1[C@@H]2C(=O)N1CCCCCCC1 | -0.515 (inactive)
25 | CCCCC(=C=CC[C@@H](O)c1ccccc1OCCO)C[C@@H](O)c1ccccn1 | 0.0399 (inactive)
26 | O=C(NCC(F)(F)F)[C@@H]1c2ccccc2C(=O)N(Cc2cc(C(F)(F)F)cc(C(F)(F)F)c2)[C@H]1c1ccc(CO)cc1 | 0.955 (inactive)
27 | CC(CO)N1C(=O)[C@@H]2[C@H]3C(=O)OCC=C[C@H]3OC23C=CCN(c2ccc4ccccc4c2)C(=O)[C@@H]13 (some centres undefined) | -0.594 (inactive)

test: small-molecule microarray binders of probe aLefty2, primary screen, biochemical, biotinylated probe, 635/667 nm fluorescence (AID 1094); conditions: higher = more signal;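 further: score merges spot fluorescence near 667 nm with spot signal-to-noise ratio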

Row | Structure (SMILES) | composite z-score
28 | C[C@@]1([C@@H](NS(=O)(=O)c2cccc3cccnc23)c2ccc(-c3ccccc3)cc2)C[C@H]1C1CCCCC1 | 0.134
29 | O=C1O[C@H](c2ccccc2)[C@H](c2ccccc2)N2[C@H]1[C@@H](C(=O)N1CCN(c3ncccn3)CC1)[C@]1(C(=O)Nc3ccc(C#CC4(O)CCCCCC4)cc31)[C@H]2c1ccc(O)cc1 | -0.209
30 | C=CCC(OC(C)=O)[C@@H]1[C@@H](N(Cc2ccc(-c3ccccc3)cc2)C(=O)Cc2ccc(OC)cc2)c2cc(OCCCO)ccc2N1C(=O)c1ccc2ccccc2c1 (some centres undefined) | -0.154
31 | O=C(NC1CC1)[C@@H]1c2ccccc2C(=O)N(C2CCCCC2)[C@H]1c1ccc(CO)cc1 | 0.322
32 | COC(=O)[C@@]1(Cc2ccccc2)[C@H]2c3cc(C(=O)N(C)C)n(Cc4nc5ccccc5[nH]4)c3C[C@H]2CN1C(=O)c1ccccc1 | 0.718
33 | C=CCOC(=O)[C@@H]1[C@H]2C(=O)O[C@H](c3ccccc3)[C@H](c3ccccc3)N2[C@H](c2ccc(OCCOC(=O)[C@@H]3C[C@@H]4C(=O)N[C@@H](CC(C)C)C(=O)N4[C@@H]3c3ccc(O)cc3)cc2)[C@@]12C(=O)Nc1ccc(I)cc12 | -0.0321
34 | COCCOC(=O)N1C(=O)[C@@]2(c3cc(C#CCNC(N)=O)ccc31)[C@H](C(N)=O)[C@H]1C(=O)O[C@H](c3ccccc3)[C@H](c3ccccc3)N1[C@@H]2c1ccc(O)cc1 | 0.0362
35 | C=CCNC(=O)[C@H]1[C@@H]2C(=O)O[C@@H](c3ccccc3)[C@@H](c3ccccc3)N2[C@@H](c2ccc(OCCO)cc2)[C@]12C(=O)Nc1ccc(C#Cc3ccc(OC)cc3)cc12 | 0.326
36 | CN1C(=O)C2C=CC(C(O)c3ccc(I)cc3)N(N(c3ccccc3)c3ccccc3)C2C1=O (centres undefined) | 0.17
37 | Cc1ccc(S[C@]2(C(=O)NCc3ccccc3)CC(=O)N(Cc3ccccc3Cl)[C@@H]2c2ccc(CO)cc2)cc1 | 0.145
38 | C[C@]1(C(=O)O)c2ccccc2C(=O)N(Cc2cc(C(F)(F)F)cc(C(F)(F)F)c2)[C@H]1c1ccc(CO)cc1 | -0.141
39 | COC(=O)C(CC#Cc1ccc2c(c1)[C@]1(C(=O)N2)[C@H](C(N)=O)[C@H]2C(=O)O[C@H](c3ccccc3)[C@H](c3ccccc3)N2[C@@H]1c1ccccc1OCCO)C(=O)OC | -0.075
40 | COC(=O)[C@@]1(Cc2ccc(F)cc2)[C@H]2c3cc(C(=O)N(C)C)n(Cc4ccc(C(F)(F)F)nc4)c3C[C@H]2CN1C(=O)c1ccccc1 | 0.317
41 | CCN1C(=O)C2CC(=O)C3C(CN(S(=O)(=O)c4ccc(C)cc4)C3c3ccc(C)cc3)C2C1=O (centres undefined) | -0.0176
42 | C=C[C@H](OC)[C@@H](O)c1ccc(OC)c(O)c1 | -0.0783
43 | CCCCCN1CC=CC23O[C@@H]4/C=C\CCCOC(=O)C4[C@H]2C(=O)N(CCCCCO)[C@@H]3C1=O (some centres undefined) | -0.159

Row | Structure (SMILES) | composite z-score
44 | CC(C)C[C@H]1NC(=O)CNC(=O)[C@@]23C(=O)N[C@@H](Cc4ccccc4)C2[C@H](C)[C@@]2(C)O[C@H]2C3/C=C/C/C=C\CNC1=O (some centres undefined) | -0.157
45 | C=CCNC(=O)[C@@H]1[C@H]2C(=O)O[C@H](c3ccccc3)[C@H](c3ccccc3)N2[C@H](c2ccc(OCCO)cc2)[C@@]12C(=O)Nc1ccc(C#CCNC(N)=O)cc12 | -0.0368
46 | CC(C)[Si](C#Cc1ccccc1)(O[C@H](c1ccccc1)c1cn(Cc2ccccc2)nn1)C(C)C | -0.195
47 | C=C(C(=O)CC[C@@H](OC(=O)c1cccnc1)c1cccc(OCCO)c1)C(C)C | -0.0962
48 | CCCCN1CC=CC23O[C@@H]4/C=C\CCC(C)OC(=O)C4[C@H]2C(=O)N(CCO)[C@@H]3C1=O (some centres undefined) | 0.0469
49 | O=C/C=C/c1ccc(-c2ccccc2)cc1 | -0.103
50 | COc1cc(CO)cc(I)c1O[C@H]1C=C(C(=O)NCCO)C[C@@H](N(CCN2CCOCC2)C(=O)C2CCCO2)[C@@H]1O (some centres undefined) | -0.172
51 | CC(C)C[C@@H]1NC(=O)[C@H]2C[C@@H](C(=O)O)[C@@H](c3cccc(OCCO)c3)N2C1=O | 0.276
52 | COc1cc(Cc2cc3c(c(CCc4ccccc4)n2)[Si](C(C)C)(C(C)C)O[C@H]3c2ccccc2)cc(OC)c1OC | -0.0284
53 | C=CCNC(=O)[C@@H]1[C@H]2C(=O)O[C@H](c3ccccc3)[C@H](c3ccccc3)N2[C@H](c2ccc(O)cc2)[C@@]12C(=O)Nc1ccc(C#CC3=CCCCC3)cc12 | -0.162
54 | Cc1cccc([C@H]2C[C@H]3C(Br)=C[C@@]2(CO)C(=O)[C@]32CO2)c1 | -0.114
55 | COCCOC(=O)N1C(=O)[C@@]2(c3cc(C#CCCO)ccc31)[C@H](C(=O)N1CCN(c3ncccn3)CC1)[C@H]1C(=O)O[C@H](c3ccccc3)[C@H](c3ccccc3)N1[C@@H]2c1ccc(OCCO)cc1 | -0.025
56 | COC(=O)[C@H](Cc1ccccc1)N1CC(C)(OC)O[C@@H](Cc2ccccc2)[C@H]1/C=C/C1CC1 (some centres undefined) | -0.124
57 | CCOC(=O)C1=CCC(c2ccncc2)N(S(=O)(=O)c2ccc(C)cc2)C1 (centres undefined) | -0.0585
58 | COC(=O)[C@@]1(Cc2ccc(F)cc2)[C@H]2c3cc(C(=O)N4CCCC4)n(Cc4ccc(C(F)(F)F)nc4)c3C[C@H]2CN1C(=O)c1ccccc1 | 0.67
59 | COCCOC(=O)N1C(=O)[C@@]2(c3cc(C#CCNC(N)=O)ccc31)[C@H](c1ccccc1OCCO)N1[C@H](c3ccccc3)[C@H](c3ccccc3)OC(=O)[C@H]1[C@@H]2C(=O)N1CCCCCCC1 | 0.365
